Screen size: about 5,500 compounds; about 2,000 (36%) were called active. Not shown: some 18% with an inconclusive outcome. Rule as the data show it: active = normalized growth mostly below about 0.91 (no sharp cut-off); inconclusive = no clear call, values can overlap the other calls; inactive = mostly above about 0.92. The list shows a part of the results.
Assay: chemical genetic growth profiling, strain panel (AID 1159580);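 also: tested at 20 µM; growth read once vehicle control cultures reached saturation at 30 °C; 1 = growth at the plate median or of vehicle wells; lower values mean less growth of the strain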
Conditions: S. cerevisiae deletion strains, growth OD

Measured: normalized growth

OCC(O)Cc1ccc2c(c1)OCO2 (stereo not drawn)
inactive: locus YAL013W, strain DEP1, stronger effect = lower value 1.02 | locus YAL021C, strain ccr4, stronger effect = lower value 1.02 | locus YAL026C, strain drs2, stronger effect = lower value 0.985 | locus YAL030W, strain snc1, stronger effect = lower value 1 | locus YBL061C, strain skt5, stronger effect = lower value 0.997 | locus YBR009C, strain hhf1, stronger effect = lower value 1.01 | locus YBR021W, strain FUR4, stronger effect = lower value 1.02 | locus YBR023C, strain chs3, stronger effect = lower value 1.01 | locus YBR171W, strain sec66, stronger effect = lower value 1.01 | locus YBR229C, strain ROT2, stronger effect = lower value 1.01 | locus YBR231C, strain swc5, stronger effect = lower value 0.992 | locus YBR279W, strain paf1, stronger effect = lower value 1 | locus YCL011C, strain gbp2, stronger effect = lower value 1 | locus YCL016C, strain dcc1, stronger effect = lower value 1 | locus YCL029C, strain bik1, stronger effect = lower value 0.997 | locus YCL069W, strain vba3, stronger effect = lower value 0.981 | locus YCR088W, strain abp1, stronger effect = lower value 0.993 | locus YDL005C, strain med2, stronger effect = lower value 0.999 | locus YDL035C, strain GPR1, stronger effect = lower value 1.02 | locus YDL040C, strain nat1, stronger effect = lower value 0.998 | locus YDL074C, strain BRE1, stronger effect = lower value 1.05 | locus YDL101C, strain DUN1, stronger effect = lower value 1.02 | locus YDL134C, strain PPH21, stronger effect = lower value 1.01 | locus YDL185W, strain tfp1, stronger effect = lower value 0.999 | locus YDL192W, strain arf1, stronger effect = lower value 0.999 | locus YDR001C, strain nth1, stronger effect = lower value 0.997 | locus YDR069C, strain doa4, stronger effect = lower value 0.979 | locus YDR101C, strain arx1, stronger effect = lower value 0.989 | locus YDR137W, strain rgp1, stronger effect = lower value 0.993 | locus YDR150W, strain NUM1, stronger effect = lower value 1.02 | locus YDR159W, strain sac3, stronger effect = lower value 0.971 | locus YDR162C, strain NBP2, stronger effect = lower value 1.03 | locus YDR195W, strain ref2 0.966 | locus YDR297W, strain sur2, stronger effect = lower value 1.01 | locus YDR318W, strain mcm21, stronger effect = lower value 0.991 | locus YDR334W, strain swr1, stronger effect = lower value 1 | locus YDR335W, strain msn5, stronger effect = lower value 0.996 | locus YDR388W, stronger effect = lower value 1 | locus YDR392W, strain spt3, stronger effect = lower value 1.02 | locus YDR502C, strain sam2, stronger effect = lower value 1 | locus YEL003W, strain gim4, stronger effect = lower value 1.01 | locus YEL037C, strain rad23, stronger effect = lower value 1.01 | locus YEL061C, strain CIN8 (second series), stronger effect = lower value 1 | locus YEL061C, strain CIN8, stronger effect = lower value 1.01 | locus YER015W, strain faa2, stronger effect = lower value 1 | locus YER016W, strain bim1, stronger effect = lower value 1 | locus YER110C, stronger effect = lower value 0.996 | locus YER111C, strain swi4, stronger effect = lower value 0.997 | locus YER155C, strain BEM2 (second series), stronger effect = lower value 0.993 | locus YER155C, strain BEM2, stronger effect = lower value 1.01 | locus YER167W, strain BCK2, stronger effect = lower value 1.01 | locus YFR010W, strain ubp6, stronger effect = lower value 1.01 | locus YGL078C, strain dbp3, stronger effect = lower value 1 | locus YGL086W, strain mad1, stronger effect = lower value 0.993 | locus YGL167C, strain pmr1, stronger effect = lower value 1 | locus YGL173C, strain kem1, stronger effect = lower value 0.991 | locus YGL227W, strain vid30, stronger effect = lower value 0.985 | locus YGL240W, strain doc1, stronger effect = lower value 0.984 | locus YGL248W, strain PDE1, stronger effect = lower value 1.01 | locus YGL253W, strain hxk2, stronger effect = lower value 1 | locus YGR078C, strain PAC10, stronger effect = lower value 1.02 | locus YGR135W, strain pre9, stronger effect = lower value 1.01 | locus YGR229C, strain SMI1, stronger effect = lower value 1.02 | locus YGR252W, strain gcn5, stronger effect = lower value 1 | locus YHR013C, strain ard1, stronger effect = lower value 1.01 | locus YHR027C, strain rpn1, stronger effect = lower value 1 | locus YHR030C, strain SLT2, stronger effect = lower value 1.01 | locus YHR079C, strain IRE1 (second series), stronger effect = lower value 0.991 | locus YHR094C, strain hxt1, stronger effect = lower value 0.999 | locus YHR129C, strain ARP1, stronger effect = lower value 1.01 | locus YHR142W, strain chs7, stronger effect = lower value 1.01 | locus YHR200W, strain rpn10, stronger effect = lower value 1 | locus YIL066C, strain RNR3, stronger effect = lower value 1.02 | locus YIL073C, strain SPO22, stronger effect = lower value 1.04 | locus YIL125W, strain kgd1, stronger effect = lower value 1.02 | locus YIR030C, strain dcg1, stronger effect = lower value 1 | locus YJL092W, strain hpr5, stronger effect = lower value 0.998 | locus YJL095W, strain BCK1 (second series), stronger effect = lower value 1 | locus YJL095W, strain BCK1, stronger effect = lower value 1.04 | locus YJL115W, strain asf1, stronger effect = lower value 1 | locus YJL129C, strain trk1, stronger effect = lower value 0.989 | locus YJL134W, strain LCB3, stronger effect = lower value 1.01 | locus YJL154C, strain vps35, stronger effect = lower value 1 | locus YJL164C, strain tpk1, stronger effect = lower value 1.01 | locus YJL166W, strain qcr8, stronger effect = lower value 1.02 | locus YJL168C, strain set2, stronger effect = lower value 0.994 | locus YJL187C, strain SWE1 (second series), stronger effect = lower value 1.03 | locus YJL187C, strain SWE1, stronger effect = lower value 0.982

From PubChem BioAssay AID1159580 (chemical genetic matrix, 2015)
